D2 antagonist = D2 dopamine receptor (human) antagonism; P14416; HEK293 TREx D2 cells, calcium flux, dopamine EC80; inhibition, % at 10 µM; hit rate 2% among 340,000; AID 485344; in the data active means inhibition above about 30%; inactive means below that, where a call was filed; further: 0% is about no effect
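Overnight-induced (tetracycline, 30 C) HEK293 T-REx cells carrying force-coupled D2 receive a no-wash calcium dye, then compound, then EC80 dopamine at 180 s; signals are read kinetically throughout.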
D2 PAM-1 = positively modulates the human D2 dopamine receptor allosterically; HEK293 T-REx D2, calcium flux, EC20 dopamine potentiation; potentiation, % at 10 µM; hit rate 0.34% among 340,000; AID 485347;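 active means potentiation over 3 SD above the plate norm, cut at about 30% in these data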; further: 0% is about no effect
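Tetracycline-induced Hek293 Trex D2 cells, force-coupled to calcium, loaded with no-wash calcium dye. Compound added with 180 s kinetic read for agonism, then EC20 dopamine and a further 180 s read for potentiation.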
D2 PAM-2 = positive allosteric modulators of human D2 dopamine receptor. P14416. DiscoveRx D2 beta-arrestin cells, luminescence, 90 min; 100% = 57 uM dopamine signal. potentiation, % (no concentration beside the values). hit rate 0.23% among 360,000; in the data active means potentiation above about 50%; inconclusive means mostly about 30% to 49%
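PathHunter beta-arrestin assay in DiscoveRx D2 cells. Compounds were added with an EC20 of dopamine (50 nM final) for 90 min at 37 deg C. Luminescence was read 1 h after detection reagent, with 57 uM dopamine as the EC100 control.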
D2 ag-1 = activates the human D2 dopamine receptor; HEK293 T-REx D2 cells, calcium flux agonist mode; activation, % at 2 µM; hit rate 0.53% among 340,000;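 active means activation over 3 SD above normal in the single-dose calcium agonist read, cut at about 30% in these data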; further: 0% is about no effect
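Calcium-flux readout, 1 cycle/sec over 180 s following compound pin transfer, in inducible HEK293 Trex D2 cells (force-coupled); dopamine controls included. Positive calcium responses during this window marked compounds as potential agonists.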
Apoferritin bind = binds horse apoferritin like a general anesthetic | apoferritin/1-aminoanthracene competitive binding, fluorescence | hit rate 0.074% among 350,000 | AID 485281 | Potency, µM (doses to about 77.5 µM), for inactives: at the top dose activity change, negative = displacement, hits mostly inhibitors | P02791; active means well fitted inhibition curve with a large enough effect; inconclusive means small, poorly fitted or top-dose-only effect; inactive means no such curve, though single readings can be large or run the other way; further: potency means the concentration at half of the fitted maximal effect; on the % scale 0 is the no-effect control and ±100 the full control effect; nearly all actives have a fitted effect of over 20% in size
Target sequence (P02791 2-175 limits assumed): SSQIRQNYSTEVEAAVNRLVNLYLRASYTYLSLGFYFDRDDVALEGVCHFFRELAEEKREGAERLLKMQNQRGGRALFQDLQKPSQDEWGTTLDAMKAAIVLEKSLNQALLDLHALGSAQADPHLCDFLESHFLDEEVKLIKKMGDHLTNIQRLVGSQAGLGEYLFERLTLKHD
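Horse-spleen apoferritin (10 uM) was mixed with 50% saturated 1-aminoanthracene in PBS, exposed to compounds for 10 min at room temperature, and read for fluorescence (ex 380 nm, em 535 nm). Competitive displacement was fitted with a four-parameter Hill equation.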
D2 ag-2 = activates the human D2 dopamine receptor; DiscoveRx PathHunter D2 beta-arrestin, luminescence, 90 min; 100% = 57 uM dopamine signal; P14416; hit rate 0.084% among 360,000; activation, % (test concentration not listed); in the data active means activation above about 40%; inconclusive means between about 15% and that limit
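DiscoveRx PathHunter D2 beta-arrestin cells (2,100/well) attached overnight, then compound-stimulated 90 min at 37 C in HBSS/10 mM HEPES/0.1% Tween-20 buffer; beta-galactosidase complementation read by luminescence after 1 h at ambient temperature. Dopamine 57 uM final (EC100) as control.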
* marks the source's active call; other numbers are inactive results; ? = inconclusive; · = not tested or not shown. The list is not random: actives were taken first. Their share in the collection is about 2.5%.

SMILES | D2 antagonist | D2 PAM-1 | D2 PAM-2 | D2 ag-1 | Apoferritin bind | D2 ag-2
CN(/N=C/c1ccncc1)C1=NS(=O)(=O)c2ccccc21 | -10 | 1 | 0 | 0 | -10% | -4
CCC(c1ccc(O)c(O)c1)C(CC)c1ccc(O)c(O)c1 (stereo unspecified) | · | · | 16 | · | · | 59*
CC1(C)CC(=O)CC2(C1)NCC(c1ccccc1)c1c2[nH]c2ccccc12 (stereo unspecified) | 31* | -5 | -7 | 4 | -16% | 0
c1ccc(-c2ccccc2OCCOCCN2CCOCC2)cc1 | 11 | -11 | -26 | -2 | 1% | -4
Cc1nc2c(nnn2Cc2ccccc2)c(=O)n1-c1ccccc1 | · | · | -24 | · | -19% | -5
COc1ccc(S(=O)(=O)N(C)C)cc1NC(C)C(=O)Nc1cccc(C#N)c1 (stereo unspecified) | 10 | -11 | -13 | 2 | -11% | 1
CCN(c1ccccc1)S(=O)(=O)c1ccc(C(=O)NCCCN2CCOCC2)cc1 | -5 | -3 | -2 | 1 | · | 2
COc1ccc(NC(=O)/C(Cl)=C(/Cl)S(=O)Cc2ccccc2)cn1 (stereo unspecified) | 32* | 4 | -57 | 2 | -20% | -7
CCC1(c2ccccc2)NC(=O)N(CC(=O)Nc2cc(S(=O)(=O)N3CCCCCC3)ccc2OC)C1=O (stereo unspecified) | · | · | 63* | · | · | 8
N#CCOC(=O)C1CCN(S(=O)(=O)c2ccc3c(c2)OCCO3)CC1 | 5 | 34* | 1 | 1 | · | -1
Oc1ccc(/C=N/N2CCOCC2)c(O)c1O | · | -3 | 54* | · | -9% | ?
Cc1nnc(NC(=O)C2CCN(S(=O)(=O)c3cc([N+](=O)[O-])ccc3Cl)CC2)o1 | 14 | -5 | 2 | -1 | · | ?
Cc1n[nH]c(=S)n1/N=C/c1ccc(OCc2ccc(Cl)cc2Cl)cc1 | 31* | 1 | -12 | 0 | ? | 3
Cc1ccc(/C=N/NC(=O)CNC(=O)c2cccs2)o1 | -6 | 4 | -8 | 1 | ? | -4
CCN(CC)CCNC(=O)c1cn(-c2ccccc2)nc1-c1cccs1 | 37* | -24 | -17 | 1 | 3% | -1
CN(CCC(=O)Nc1ccc(Cl)cc1)Cc1ccccc1 | 45* | -26 | -28 | -1 | -10% | -10
Nc1ccc(C#Cc2ccc3c(=O)c4ccccc4oc3c2)cc1 | 41* | -6 | -9 | 2 | -9% | -2
COc1ccccc1CNC(=O)CCCNC(=O)c1ccc(Cl)cc1 | -19 | 30* | -9 | 0 | -6% | 0
CCN(CC)S(=O)(=O)c1ccc(-c2nnc3sc4cccc(C)c4n23)cc1 | -11 | -11 | -1 | 0 | ? | -3
Cc1ccc(C(=O)NCCN2CCCC2)cc1 | 8 | -31 | -17 | 0 | 6% | -3
CCCN(Cc1nnc(-c2cccs2)o1)C(=O)CN1C(=O)NC2(CCCCC2)C1=O | 31* | 2 | -1 | 1 | · | -2
CC1CCCN(CCCOc2ccc(Br)cc2Cl)C1 (stereo unspecified) | 36* | -22 | -11 | 0 | -12% | -6
COc1ccc(C(=O)NCC(=O)OCC(=O)N2CC(C)CC(C)C2)cc1 (stereo unspecified) | -8 | 1 | 7 | 0 | ? | 0
CN1CCN(c2nc(NCc3ccco3)nc(N)c2[N+](=O)[O-])CC1 | 77* | -24 | -24 | -1 | -14% | 0
COc1cccc(NC(=O)CSc2nc3c(c(-c4ccco4)c2C#N)CCCC3)c1 | 14 | 42* | 5 | -1 | -12% | 4
c1ccc2c(NC3CCCC3)nnc(NC3CCCC3)c2c1 | 49* | -23 | -43 | 16 | -9% | -3
CCOC(=O)C1(CC2CCCCO2)CCN(Cc2nc3ccccc3nc2C)CC1 (stereo unspecified) | · | -15 | -18 | · | -15% | -5
O=C(Nc1cccc(C(F)(F)F)c1)c1ccc(Cn2cc(Br)cn2)o1 | 35* | -17 | -30 | 2 | ? | -3

From PubChem
